Assay [1] is described as follows: qHTS assay to identify small molecule agonists of the vitamin D receptor (VDR) signaling pathway - cell viability counter screen (AID 743224). For activity change, negative = cytotoxicity: % is set by controls: 0 for no effect and ±100 for the full control effect. Note: nearly all actives have a fitted effect of over 50% in size. Note: potency is the fitted concentration of half-maximal effect. A digest of the protocol:
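Cells: VDR-bla, 2,000/well, settled 4 h. Treatment: compounds in DMSO, 16 h, 37C/5% CO2. Readout: CellTiter-Glo luminescence after 30 min RT.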

Assay [2] can be described thus: qHTS assay to identify small molecule antagonists of the vitamin D receptor (VDR) signaling pathway - cell viability counter screen (AID 743225). Note: nearly all actives have a fitted effect of over 50% in size. Note: potency is the fitted concentration of half-maximal effect. A digest of the protocol:
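VDR-UAS-bla HEK 293T cells were plated and incubated 4 h at 37C, then dosed with compound plus 3 nM (final) 1-alpha,25-dihydroxyvitamin D3 for 16 h. After the 2 h beta-lactamase read, viability in the same wells was read as CellTiter-Glo luminescence after 30 min at room temperature.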

Assay [3] in a line: qHTS assay to identify small molecule agonists of the NFkB signaling pathway - cell viability counter screen (AID 1159515; calls by dose curve; note: nearly all actives have a fitted effect of over 55% in size; note: potency is the fitted concentration of half-maximal effect). A digest of the protocol: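 Cells are seeded (2,000 NFkB-bla ME-180 per well), rested overnight, and dosed with DMSO-dissolved compounds for 5 hr at 37 C. Viability is then read by CellTiter-Glo luminescence after 30 min at room temperature.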
Assay [4] in a line: qHTS assay to identify small molecule agonists of the endoplasmic reticulum stress response signaling pathway (AID 1159516; active = well fitted activation curve with a large enough effect in the signal ratio in the repeat runs, not every such curve was filed as active; the % refers to the signal ratio; note: potency is the fitted concentration of half-maximal effect). A digest of the protocol:
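Cells are seeded at 1,500 per well and incubated overnight. Compounds in DMSO are added for 5 hr at 37 C, then beta-lactamase FRET substrate for 2 hr at room temperature, and fluorescence at 460 and 530 nm is measured.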

The nature of assay [5]: qHTS assay to identify small molecule antagonists of the retinoid-related orphan receptor gamma (ROR-gamma) signaling pathway - cell viability counter screen (AID 1159520). Note: nearly all actives have a fitted effect of over 50% in size. Note: potency is the fitted concentration of half-maximal effect. A digest of the protocol: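 Cytotoxicity was read from cellular ATP (CellTiter-Glo luminescence) after 16 hr at 37 C with 1 uM doxycycline induction. The inducer was added 2 hr after compound transfer to Tet-on ROR gamma CHO cells.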

Assay [6] is described as follows: qHTS assay to identify small molecule agonists of the AP-1 signaling pathway - cell viability counter screen (AID 1159525; calls by dose curve; note: nearly all actives have a fitted effect of over 55% in size). A digest of the protocol: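 Intracellular ATP by Cell Titer Glo luminescence (30 min, RT) in the same ME-180 AP-1-bla wells after the 5 h compound exposure at 37 °C. Normalised to tetra n-octyl ammonium bromide and DMSO controls.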
Assay [7] is described as follows: qHTS assay to identify small molecule agonists of the AP-1 signaling pathway (AID 1159526; calls by dose curve; note: % is set by controls: 0 for no effect and ±100 for the full control effect).
Assay [8] concerns the target Retinoic acid receptor RXR-alpha (Homo sapiens) (UniProt P19793). Briefly: qHTS assay to identify small molecule agonists of the RXR signaling pathway (AID 1159527; calls by dose curve; note: % is set by controls: 0 for no effect and ±100 for the full control effect; nearly all actives have a fitted effect of over 35% in size). The method, boiled down: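 GeneBLAzer RXR-alpha-UAS-bla HEK 293T cells in 2% charcoal-stripped FBS medium were exposed to compounds for 16 hr at 37 C in agonist mode. Beta-lactamase reporter read as 460/530 nm FRET ratio after 2 hr substrate loading.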

Assay [9] is described as follows: qHTS assay to identify small molecule antagonists of the retinoid acid receptor (RAR) signaling pathway - cell viability counter screen (AID 1159551). Note: % is set by controls: 0 for no effect and ±100 for the full control effect; nearly all actives have a fitted effect of over 35% in size. A digest of the protocol:
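Cells (C3RL4) are plated, incubated overnight, dosed with compound in DMSO, then given retinol at 1 uM final. After 6 h at 37 C, CellTiter-Glo is added and luminescence read following 30 min at room temperature.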

Assay [10] is described as follows: qHTS assay to identify small molecule agonists of the retinoic acid receptor (RAR) signaling pathway (AID 1159553). Note: potency is the fitted concentration of half-maximal effect. To be noted: C3RL4 RARE luciferase reporter, agonist, 6 h; activation: at 73.3 µM (top of the series) unless noted. The method, boiled down:
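Seed C3RL4 reporter cells at 1,000 per well and incubate overnight at 37 C. Add compounds in DMSO, incubate 6 hr. Add luciferase reagent, wait 30 min at room temperature, read luminescence.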

For assay [11], the target named is Nuclear receptor ROR-gamma (Homo sapiens) (UniProt P51449). Briefly: qHTS assay to identify small molecule antagonists of the retinoid-related orphan receptor gamma (ROR-gamma) signaling pathway (AID 1159521; note: nearly all actives have a fitted effect of over 50% in size; note: potency is the fitted concentration of half-maximal effect). The method, boiled down:
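Tet-on ROR-gamma CHO cells with ROR response element-luciferase reporter; compounds added 2 hr before 1 uM doxycycline induction, then 16 hr at 37 C. Antagonism scored as decreased ONE-Glo luminescence.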

Assay [12] is described as follows: qHTS assay to identify small molecule antagonists of the retinoic acid receptor (RAR) signaling pathway (AID 1159552). A digest of the protocol:
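Retinol signaling pathway inhibitors screened in C3RL4 RARE-luciferase reporter cells seeded overnight at 37 C, then compounds added with 1 uM (final) retinol as pathway substrate. After 6 hr at 37 C, luciferase luminescence read after 30 min at room temperature.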

Assay [13] is described as follows: qHTS assay to identify small molecule agonists of the RXR signaling pathway - cell viability counter screen (AID 1159529). The method, boiled down:
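RXR-alpha-UAS-bla HEK 293T cells in medium with 2% charcoal-stripped FBS were pre-incubated 5 hr, then compound-treated 16 hr at 37 C. Viability was read by CellTiter-Glo luminescence in the same wells as the beta-lactamase assay, with tetraoctyl ammonium bromide as positive control.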

The nature of assay [14]: qHTS assay to identify small molecule antagonists of the estrogen related receptor (ERR) signaling pathway - cell viability counter screen (AID 1224818). Note: % is set by controls: 0 for no effect and ±100 for the full control effect. The method, boiled down:
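ERR cells, 2,000/well; 6 h settle at 37 C/5% CO2; compound pin transfer (DMSO); 17.5 h at 37 C; CellTiter-Fluor, 30 min, fluorescence read.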

Assay [15] in a line: qHTS assay to identify small molecule antagonists of the estrogen related receptor signaling pathway with the pleiotropic PPARgamma coactivator (PGC) cell viability counter screen (AID 1224822;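 note: viability read after 17.5 h compound exposure; % is set by controls: 0 for no effect and ±100 for the full control effect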). The method, boiled down: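 Multiplexed viability counter screen run in PGC/ERR cells treated with compounds for 17.5 h at 37 C; live-cell protease signal measured by CellTiter-Fluor fluorescence.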

Experimental findings from PubChem BioAssay (Tox21) are described below.

Where “and” joins values, the source holds several entries; their conditions need not be identical. Equal values may be shown once. Records with an inconclusive call do not appear. Values without a mark were called inactive. Calls of active or inactive are those of the source. Unless noted, calls come from the whole dose curve; as a rule, active = well fitted curve in the direction sought with a large enough effect in the repeat runs; inconclusive = weak or mixed curves; inactive = no such curve, though single readings can be large; an effect the other way counts as inactive or inconclusive.

Sequence of Retinoic acid receptor RXR-alpha (Homo sapiens) (P19793 whole entry, looked up): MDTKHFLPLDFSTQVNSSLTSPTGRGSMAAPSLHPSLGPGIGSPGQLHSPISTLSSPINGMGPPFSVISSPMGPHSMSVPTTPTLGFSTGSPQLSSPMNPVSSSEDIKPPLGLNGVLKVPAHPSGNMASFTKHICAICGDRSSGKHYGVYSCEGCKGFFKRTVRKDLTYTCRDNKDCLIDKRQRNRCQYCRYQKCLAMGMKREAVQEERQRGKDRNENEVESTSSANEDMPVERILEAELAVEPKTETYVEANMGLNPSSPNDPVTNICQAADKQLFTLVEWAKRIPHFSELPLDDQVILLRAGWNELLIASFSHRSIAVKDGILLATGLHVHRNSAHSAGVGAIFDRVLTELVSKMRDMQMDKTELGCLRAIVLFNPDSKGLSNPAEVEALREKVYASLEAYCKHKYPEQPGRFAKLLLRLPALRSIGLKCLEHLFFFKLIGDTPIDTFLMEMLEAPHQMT

For `CC(=O)CC(=O)Nc1ccc(S(=O)(=O)O)cc1`, the Potency entry in assay [1], in assay [2], in assay [3], in assay [4], in assay [5] and in assay [6] was “inactive” in each case. In addition, the Potency result in assay [7], in [8] and in assay [9] was “inactive” throughout.
As to `C[C@H]1NCc2cc(-c3ccc4c(=O)c(C(=O)O)cn(C5CC5)c4c3OC(F)F)ccc21`, the Potency result in [1], in assay [2], in assay [3], in [4] and in assay [10] was “inactive” throughout. Also, the activity, negative = cytotoxicity in assay [5] is -17.1% [at 19 µM]. Moreover, the viability change, negative = cytotoxic in assay [6] was 1.98% [at 15.8 µM]. The figures for the activation in assay [7] and in assay [8] were -2.94% [at 15.8 µM] and -4.06% [at 15.8 µM], respectively. Besides, the activity change, negative = cytotoxicity in [9] is 0.739% [at 19 µM].
`C=C(C)C(=O)OCCCCCCCCCC`: the Potency in [1] was 44 µM (active). The Potency entry in assay [2], in assay [3], in assay [4], in [5], in [11] and in assay [6] was “inactive” each time.
`OCC(F)(F)F`: the Potency result in assay [3], in assay [4], in assay [5], in [11], in [6] and in assay [9] was “inactive” in each case. Further, the Potency result in assay [12] was “inactive”.
On to `O=C(Oc1ccccc1)Oc1ccccc1`, for which the Potency entry in assay [1], in assay [2], in [3], in assay [4], in assay [5] and in assay [11] was “inactive” each time. The Potency result in assay [6], in assay [7], in [13], in assay [9], in assay [12] and in assay [10] was “inactive” each time.
For `C=CCn1c(=O)n(CC=C)c(=O)n(CC=C)c1=O`, the Potency entry in assay [1], in [2], in assay [3], in assay [4], in assay [5] and in assay [11] was “inactive” in each case. In addition, the Potency result in [6], in assay [7], in assay [13], in assay [9], in assay [12] and in [10] was “inactive” each time.
For `C=CC(=O)OCCOC(=O)C=C`, the Potency entry in assay [1], in assay [2], in assay [3], in assay [4], in assay [5] and in assay [6] was “inactive” each time. The Potency entry in assay [7], in assay [13], in [9], in [12] and in assay [10] was “inactive” throughout.
Turning to `CC(C)NC[C@@H](O)COc1ccc(CC(N)=O)cc1`, the Potency entry in [1], in assay [2], in assay [3], in assay [4], in assay [5] and in assay [6] was “inactive” each time. The Potency result in assay [7], in [13], in assay [9] and in [10] was “inactive” throughout.
Regarding `CN1CCC[C@@H]1CCO[C@](C)(c1ccccc1)c1ccc(Cl)cc1`, the Potency in assay [3] was 21.3 µM (active). For the same compound, the Potency result in [4], in assay [5], in assay [6] and in assay [9] was “inactive” each time.
As for `CCC(CC)C(C)CCOC(C)=O` (stereo not drawn), the Potency entry in assay [1], in [2], in assay [3], in assay [4], in [5] and in assay [6] was “inactive” throughout. The Potency entry in assay [7], in assay [8], in [9], in assay [12] and in assay [10] was “inactive” in each case.
For the compound `Cc1c2ccccc2c(C)c2c1ccc1ccccc12`, the Potency is 43.2 µM (active) and 27.5 µM (active) in assay [1]; 43.2 µM (active) and 19.5 µM (active) in assay [2]; 12.2 µM (active) in assay [3]; 43.2 µM (active) in assay [4]; 60.5 µM (active) and 27.3 µM (active) in assay [5]; 24.1 µM (active) and 21.7 µM (active) in assay [11]. In addition, in assay [10], the Potency was 54.5 µM (active). The Potency entry in [6], in assay [9] and in assay [12] was “inactive” in each case.
For `Cc1c(F)c(N2CCNC(C)C2)cc2c1c(=O)c(C(=O)O)cn2C1CC1` (stereo not drawn), the Potency result in assay [2], in assay [3], in [4], in assay [5], in [11] and in assay [6] was “inactive” each time. The Potency result in [7], in [13], in assay [9], in [12] and in assay [10] was “inactive” each time.
Take `O=C1CCc2cc(OCCCCc3nnnn3C3CCCCC3)ccc2N1`: the Potency result in [1], in [2], in assay [3], in assay [4], in [5] and in assay [11] was “inactive” each time. In addition, the Potency entry in assay [6], in [7], in assay [13], in assay [9] and in assay [15] was “inactive” throughout. Moreover, the call in assay [14] was inactive.
Consider `Cc1ccc(C(=O)O)cc1`, for which the Potency entry in assay [1], in assay [2], in assay [3], in [4], in assay [5] and in assay [6] was “inactive” throughout. Moreover, the Potency result in assay [7], in [13], in assay [9], in [12] and in assay [10] was “inactive” each time.
Consider `Nc1nc(-c2ccccc2)cs1`, for which the Potency entry in [1], in assay [2], in [3], in assay [4], in [5] and in assay [6] was “inactive” in each case. Also, the Potency entry in [8] and in assay [13] was “inactive” in each case.
Turning to `CCN1C(=O)c2ccccc2C1Nc1ccc(OCCN2CCCCC2)cc1` (stereo not drawn), the Potency result in assay [1], in assay [2], in [3], in assay [4], in [5] and in [6] was “inactive” in each case. Also, the Potency result in assay [7], in [8], in [13], in assay [9], in assay [12] and in assay [10] was “inactive” each time.
Turning to `CCC(CC)(CC(=O)Nc1cccc(/C=C/c2nc(C3CCC3)cs2)c1)C(=O)O`, the Potency result in [2], in assay [3], in assay [4], in [5], in assay [11] and in assay [6] was “inactive” each time. In addition, the Potency result in assay [7], in [13], in assay [9] and in assay [12] was “inactive” in each case.
For `O[C@@H]([C@H](O)[C@H](O)CBr)[C@H](O)CBr`, the Potency entry in [2], in assay [3], in assay [4], in assay [5], in assay [6] and in assay [7] was “inactive” in each case. The Potency result in assay [13], in [9], in [12] and in assay [10] was “inactive” throughout.
Regarding `CCCCCC/C=C\CCCCCCCC(=O)O`, the Potency result in assay [1], in [3], in assay [4], in assay [5], in [11] and in assay [13] was “inactive” in each case. Besides, the Potency result in [9], in [12] and in assay [10] was “inactive” throughout.
On to `CCO[Si](OCC)(OCC)OCC`, for which the Potency result in [1], in [2], in [3], in assay [4], in assay [5] and in [11] was “inactive” in each case. In addition, the Potency entry in [6], in [7], in assay [13], in [9], in assay [12] and in [10] was “inactive” each time.
Consider `O=C(O)c1cccc(C(F)(F)F)c1`, for which the Potency result in [1], in assay [3], in [4], in [5], in assay [6] and in [7] was “inactive” each time. The Potency entry in assay [13] and in [9] was “inactive” throughout.
`O=C(O)CCN(C1(C(=O)NO)CCCC1)S(=O)(=O)c1ccc(Oc2ccc(F)cc2)cc1`: the Potency entry in assay [1], in assay [2], in [3], in assay [4], in [5] and in assay [6] was “inactive” each time. Also, the Potency entry in assay [7], in [13], in [9], in assay [12] and in assay [10] was “inactive” throughout.
